Source: PubChem
The full list was thinned out, with hits kept by preference.
Measles inh – inhibitors of measles virus growth in infected cells; infected Vero cells, GFP fluorescence, 64 h; stronger effect = lower value; z-score (no concentration beside the values); 33,000 tested, 0.1% active; in the data active means z-score below about -3
The depositor's hits bear a star.

SMILES	Measles inh
O=C(CSc1nc2ccc(Br)cc2[nH]1)NC1CCCCC1	-0.02
NC(=O)C[n+]1cccc(Br)c1	0.91
Cc1cccc(C(=O)Nc2sc3c(c2C(=O)Nc2ccccc2Cl)CCC3)c1	0.38
COc1ccc(C)cc1NC(=O)CN1CCN(S(=O)(=O)c2ccc(F)cc2)CC1	0.04
O=C(Nc1cccc(NCc2cc(Cc3ccccc3)cc([N+](=O)[O-])c2O)c1)c1ccc(F)cc1	-0.85
COc1ccc(Cc2nc(C)cc(Cl)n2)cc1Cl	-3.8*
COc1ccc(Cl)cc1-n1c(N)c(-c2nc3ccccc3[nH]2)sc1=S	-0.19
COc1ccc(OC)c2[nH]c(=O)c(CCNC(=O)Cc3ccccc3)cc12	-0.45
Cc1cc(N2CCN(C)CC2)nc2ccc(NC(=O)c3cccc(C(F)(F)F)c3)cc12	0.66
O=C(NC1CCCCCCC1)C1c2ccccc2C(=O)N1CCCN1CCCCC1 (configuration not stated)	-0.55
O=C(c1cccnc1)N1N=C2CCCCC2C1(O)C(F)(F)F (configuration not stated)	-2
CCN(CCNC(=O)C1CCCN(S(=O)(=O)c2cccc3nsnc23)C1)c1ccccc1 (configuration not stated)	-3.3*
N=c1n(CCO)c2ccccc2n1CCN1CCCCC1	-0.81
O=C(Nc1cccc(-c2nc3ccccc3s2)c1)c1cccs1	-0.07
COc1ccc(Nc2ncnc3c2cnn3-c2ccccc2)c(OC)c1	-3.3*
Brc1ccc(-c2noc(-c3cccs3)n2)o1	0.12
O=C1CC(c2ccc(Cl)cc2)Sc2nc(C34CC5CC(CC(C5)C3)C4)nn21 (configuration not stated)	0.55
COCc1nc2ccccc2n1CCOc1ccccc1C	-3.4*
CC(=O)C1=NN(c2ccccc2)C(C#CC(C)(C)C)N1c1ccccc1 (configuration not stated)	-1.6
Oc1cc(OCc2ccccc2)ccc1-c1[nH]ncc1-c1ccccc1	-1.2
C=CCn1c(SCC(=O)c2cccs2)nc2sc3c(c2c1=O)CCCC3	-0.52
O=C(COC(=O)c1ccc2c(c1)C(=O)N(c1ccc([N+](=O)[O-])cc1)C2=O)c1ccccc1	0.42
COc1cc(-c2nc(Nc3ccc(C)cc3)c3ccccc3n2)cc(OC)c1OC	-0.38
CCCCCSc1nc2ccccc2[nH]1	-0.16
Cc1ccc2nc(Nc3nc4c(c(=O)[nH]3)CCCC4)nc(C)c2c1	2
SMILES	Measles inh
Cc1cc(N2CCN(C)CC2)nc2ccc(NC(=O)Cc3cccc(C(F)(F)F)c3)cc12	-3.1*
Cc1cc(N2CCCCC2)nc2ccc(NC(=O)CCC(=O)NC3CCCC(C)C3C)cc12 (configuration not stated)	-0.48
O=C(c1cc2nc(-c3ccco3)cc(C(F)(F)F)n2n1)N1CCc2ccccc2C1	-0.69
CCN(CC)C(=O)c1ccc2c(=O)n(-c3cc(OC)ccc3OC)c(=S)[nH]c2c1	-5.5*
O=C(CCN1C(=O)COc2ccccc21)NCCc1ccc(Cl)cc1	-0.22
N#Cc1ccc(N2C(=O)C3C4C=CC(C4)C3C2=O)cc1 (configuration not stated)	0.54
Cc1ccccc1OCCn1c(SCC(N)=O)nc2ccccc21	1.5
Cc1noc(C)c1S(=O)(=O)Nc1ccc(C(=O)Nc2ccc(C(C)C)cc2)cc1	-3.7*
Cc1cc(C(F)(F)F)nc2sc(C(=O)c3cccc(Cl)c3)c(N)c12	0.81
Cc1ccccc1C(=O)NCc1ccccc1	1.8
Cc1cccc(Nc2nc(-c3ccc(Br)cc3)cs2)c1	-0.24
CC(C)(C)c1cc(Br)ccc1OCCCN1CCOCC1	-3.3*
COc1ccc(Cc2c(Cl)ncnc2Cl)cc1	-0.43
Cc1ccc(C)c(OCCn2cc(C(=S)N3CCOCC3)c3ccccc32)c1	1.5
CC(NC(=O)c1cc(=O)[nH]c2ccc(Br)cc12)c1ccccc1 (configuration not stated)	0.21
O=C(NCCN1CCOCC1)C1CCCN(S(=O)(=O)c2cccc3nsnc23)C1 (configuration not stated)	-0.04
COC(=O)c1c(NC(=O)c2ccc(C)c([N+](=O)[O-])c2)sc2c1CCC2	1.6
CC1(C)C(=O)N(Cc2ccccc2)c2ccccc2N1C(=O)c1ccc(Br)cc1	-4*
COc1cc(C(=O)N2CCN(C(=O)COc3ccc(Cl)cc3)CC2)cc(OC)c1OC	-1.2
CC1CCC(NC(=O)C2c3ccccc3C(=O)N2CCCN2CCOCC2)CC1 (configuration not stated)	-4.9*
CCCCCCSc1nnc(-c2ccco2)c(-c2ccco2)n1	-0.77
COc1cc(C(=O)c2ccccc2)c([N+](=O)[O-])cc1OC	-3*
Cc1ccc(C(=O)CC2(O)C(=O)N(Cc3ccccc3)c3ccccc32)cc1 (configuration not stated)	-0.1
CCC1CCCCN1S(=O)(=O)c1ccc(C(=O)Nc2nnc(-c3ccccc3OC)o2)cc1 (configuration not stated)	-0.22
COC(=O)c1ccccc1N1C(=O)C2C3CCC(C3)C2C1=O (configuration not stated)	-3.7*
SMILES	Measles inh
COc1ccc(C)cc1NC(=O)CNS(=O)(=O)c1ccc(Br)s1	-0.08
COc1ccc(Cl)cc1S(=O)(=O)N1CCc2ccccc2C1	-0.4
COc1ccc(Nc2nc(-c3ccc(C)cc3)nc3ccccc23)cc1OC	-1.9
COc1ccc(CNC(=O)c2ccc3c(=O)n(-c4cc(OC)ccc4OC)c(=S)[nH]c3c2)cc1	0.3
O=C(NC1CCCCCC1)c1c[nH]c2ccc(S(=O)(=O)N3CCc4ccccc43)cc2c1=O	-3.2*
CCOC(=O)c1c(NC(=O)c2ccc(Cl)c([N+](=O)[O-])c2)sc(C(=O)Nc2ccccc2C)c1C	0.04
CCN(Cc1ccccc1)S(=O)(=O)c1cc(Br)cc2c1N(C(C)=O)CC2	-5.6*
CCc1ccccc1NS(=O)(=O)c1ccc2[nH]cc(C(=O)NC3CCCC3)c(=O)c2c1	-0.66
FC(F)Oc1cc(Cl)ccc1C1=CC(c2ccc(Br)cc2)n2ncnc2N1 (configuration not stated)	-0.31
Cc1cn2c3ccccc3n(CCN3CCCCC3)c2n1	-0.96
Cc1ccc(Cn2c(SCC(=O)c3ccc(F)cc3)nc3ccsc3c2=O)cc1	-0.75
COc1ccc(N2CCN(C(=O)c3ccc(SCc4cccc(F)c4)c(N)c3)CC2)cc1	-0.65
COc1ccc(Cc2nnc(SCC(=O)Nc3cc(C(F)(F)F)ccc3Cl)o2)cc1	0.34
Cc1ccc(Nc2sc(C(=O)c3ccccc3)c(N)c2C(N)=O)cc1	0.93
Cc1ccc(C(C)C)cc1S(=O)(=O)NCc1ccc2c(c1)OCO2	-0.52
COc1ccc(C(=O)N(c2ccccc2)c2ccc3ccccc3c2)cc1OC	-0.78
Cc1ccc(CNC(=O)CSc2nc3ccsc3c(=O)n2Cc2ccccc2F)cc1	-3.9*
Cc1ccccc1C(=O)N1CCC(C(=O)Nc2ccccc2C(F)(F)F)CC1	0.84
CCOc1ccc(C(=O)Oc2cccc3cccnc23)cc1Br	-3.5*
COc1ccc(C)cc1Nc1nc(C)nc2sc(C)c(C)c12	2
Cc1nc2nc(SCC(=O)NCc3ccc(F)cc3)nn2c(C)c1Cc1ccccc1Cl	-0.69
COCCn1c(=O)[nH]c2cc(C(=O)NC3CCN(Cc4ccccc4)CC3)ccc2c1=O	-1.4
O=C(Nc1ccc2c(c1)OCO2)N1c2ccccc2Sc2ccccc21	-0.42
COc1nc(Cl)cc(C)c1C(=O)NCc1ccc(Cl)cc1	-0.85
